This note sets out measurements from paper PMC7862700, “An all-to-all approach to the identification of sequence-specific readers for epigenetic DNA modifications on cytosine”.

Common to all, as to experiment: DAPPL (digital affinity profiling via proximity ligation, sequencing); 10 mM Tris-HCl pH 7.5, 50 mM NaCl, 1 mM DTT, 4% glycerol, room temperature, 30 min; GST-TFs on glutathione beads, 16-mer random dsDNA library, 0.1% formaldehyde crosslink after washing; high values mean tight binding
One assay deals with T1, FEV (Homo sapiens, UniProt Q99581 1-238).
T1 sequence: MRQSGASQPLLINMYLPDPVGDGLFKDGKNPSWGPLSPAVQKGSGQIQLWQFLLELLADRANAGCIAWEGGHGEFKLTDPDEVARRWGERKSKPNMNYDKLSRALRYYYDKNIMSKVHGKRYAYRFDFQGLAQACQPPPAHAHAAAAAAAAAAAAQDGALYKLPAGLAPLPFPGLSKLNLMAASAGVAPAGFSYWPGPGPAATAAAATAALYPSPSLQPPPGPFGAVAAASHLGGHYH
Conditions: protein: recombinant; tags: N-terminal GST; dsDNA, one strand shown. The procedure, abridged:
(§1)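 Sequencing on an Illumina NextSeq500 followed washing, crosslinking with 0.1% formaldehyde, proximity ligation (BsaI/T4 ligase, 1 h, 37 °C) and PCR amplification of pools that had been incubated for 30 min at room temperature with 200 nmole of a random double-stranded 16-mer DNA library in Tris/NaCl/DTT/glycerol buffer. Each pool held DNA-barcoded human transcription factors, expressed in yeast as GST fusions and captured on glutathione beads, plus a tag-only sample. Binding signal is a hexamer's read frequency for a factor divided by its frequency in the tag-only sample.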

The target in the next assay is ETV5 (Homo sapiens, UniProt P41161 1-510). The conditions noted are these: protein: recombinant; tags: N-terminal GST; dsDNA, one strand shown. The method, boiled down: as §1
The target of the next assay is HSF1 (Homo sapiens, UniProt Q00613 1-529). The conditions noted are these: protein: recombinant; tags: N-terminal GST; chain copies: 3; dsDNA, one strand shown. The method, boiled down: as §1
In a further assay the target is T2, SPIC (Homo sapiens, UniProt Q8N5J4 1-248).
T2 sequence: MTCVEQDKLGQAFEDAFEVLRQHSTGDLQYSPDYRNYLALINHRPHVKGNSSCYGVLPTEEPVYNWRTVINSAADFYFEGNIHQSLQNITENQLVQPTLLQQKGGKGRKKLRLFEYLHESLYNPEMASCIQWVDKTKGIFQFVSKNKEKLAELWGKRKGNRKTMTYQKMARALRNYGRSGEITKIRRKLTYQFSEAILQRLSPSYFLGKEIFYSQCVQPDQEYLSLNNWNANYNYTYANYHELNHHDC
The conditions noted are these: protein: recombinant; tags: N-terminal GST; dsDNA, one strand shown. The method, boiled down: as §1

The target in a further assay is ELF4 (Homo sapiens, UniProt Q99607 1-663). Conditions: protein: recombinant; tags: N-terminal GST; dsDNA, one strand shown. The method, boiled down: as §1
A further assay has as its target T3, ELK4 (Homo sapiens, UniProt P28324-2 1-405).
T3 sequence: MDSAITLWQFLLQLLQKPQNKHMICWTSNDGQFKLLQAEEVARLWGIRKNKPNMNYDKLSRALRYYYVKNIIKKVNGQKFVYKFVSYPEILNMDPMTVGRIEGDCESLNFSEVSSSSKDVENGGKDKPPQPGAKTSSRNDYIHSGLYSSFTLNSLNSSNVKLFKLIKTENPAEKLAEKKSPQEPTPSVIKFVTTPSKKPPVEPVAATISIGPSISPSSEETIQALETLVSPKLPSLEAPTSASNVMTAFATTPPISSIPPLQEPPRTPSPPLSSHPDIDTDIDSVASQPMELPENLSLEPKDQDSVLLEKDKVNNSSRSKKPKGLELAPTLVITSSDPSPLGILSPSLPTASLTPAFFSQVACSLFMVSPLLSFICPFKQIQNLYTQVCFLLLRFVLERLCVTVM
Conditions: protein: recombinant; tags: N-terminal GST; dsDNA, one strand shown. The method, boiled down: as §1

A further assay has as its target T4, ETV2 (Homo sapiens, UniProt O00321 1-342).
T4 sequence: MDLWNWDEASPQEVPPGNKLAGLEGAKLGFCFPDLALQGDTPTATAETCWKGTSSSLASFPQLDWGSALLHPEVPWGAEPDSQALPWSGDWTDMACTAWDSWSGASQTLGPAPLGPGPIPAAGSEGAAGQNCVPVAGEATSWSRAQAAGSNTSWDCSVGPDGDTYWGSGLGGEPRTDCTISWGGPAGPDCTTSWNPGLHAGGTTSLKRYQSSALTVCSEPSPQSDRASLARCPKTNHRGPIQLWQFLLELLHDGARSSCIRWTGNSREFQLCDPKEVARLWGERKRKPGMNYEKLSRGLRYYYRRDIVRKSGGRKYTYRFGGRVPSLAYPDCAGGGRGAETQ
The conditions noted are these: protein: recombinant; tags: N-terminal GST; dsDNA, one strand shown. The procedure, abridged:
as §1

The next assay concerns the target T5, ELF3 (Homo sapiens, UniProt P78545 1-371).
T5 sequence: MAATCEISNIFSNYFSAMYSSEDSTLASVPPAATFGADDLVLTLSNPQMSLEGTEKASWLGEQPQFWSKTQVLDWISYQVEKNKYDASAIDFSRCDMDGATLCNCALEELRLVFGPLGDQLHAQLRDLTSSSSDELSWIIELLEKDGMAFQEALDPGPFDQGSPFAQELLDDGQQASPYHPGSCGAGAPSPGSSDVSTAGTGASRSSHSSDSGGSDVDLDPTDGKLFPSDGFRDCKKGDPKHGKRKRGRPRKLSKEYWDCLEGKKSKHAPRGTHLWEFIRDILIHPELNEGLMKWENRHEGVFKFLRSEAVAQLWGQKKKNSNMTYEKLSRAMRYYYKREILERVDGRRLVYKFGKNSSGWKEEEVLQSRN
The conditions noted are these: protein: recombinant; tags: N-terminal GST; dsDNA, one strand shown. The method, boiled down: as §1

A further assay has as its target CRX (Homo sapiens, UniProt O43186 1-299). The conditions noted are these: protein: recombinant; tags: N-terminal GST; dsDNA, one strand shown. The procedure, abridged:
as §1

Another assay has as its target ETV1 (Homo sapiens, UniProt P50549 1-477). Conditions: protein: recombinant; tags: N-terminal GST; dsDNA, one strand shown. The procedure, abridged:
as §1

The target of the next assay is T6, ERF (Homo sapiens, UniProt P50548 1-548).
T6 sequence: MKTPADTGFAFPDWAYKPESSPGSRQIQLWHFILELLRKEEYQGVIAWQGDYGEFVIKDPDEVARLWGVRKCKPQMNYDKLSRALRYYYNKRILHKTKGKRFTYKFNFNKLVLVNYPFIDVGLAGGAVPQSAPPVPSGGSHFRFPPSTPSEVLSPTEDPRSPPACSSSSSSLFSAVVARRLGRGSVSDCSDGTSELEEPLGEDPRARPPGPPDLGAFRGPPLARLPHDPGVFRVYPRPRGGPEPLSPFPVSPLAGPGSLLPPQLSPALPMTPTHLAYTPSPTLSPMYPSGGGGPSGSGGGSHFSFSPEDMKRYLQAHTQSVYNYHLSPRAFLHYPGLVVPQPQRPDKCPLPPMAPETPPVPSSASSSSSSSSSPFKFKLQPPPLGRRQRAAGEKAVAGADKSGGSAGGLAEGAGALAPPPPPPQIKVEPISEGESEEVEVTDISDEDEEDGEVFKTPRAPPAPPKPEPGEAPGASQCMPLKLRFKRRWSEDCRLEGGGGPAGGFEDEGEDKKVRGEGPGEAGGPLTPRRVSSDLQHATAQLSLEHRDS
The conditions noted are these: protein: recombinant; tags: N-terminal GST; dsDNA, one strand shown. The procedure, abridged:
as §1

Another assay addresses T7, ETV3L (Homo sapiens, UniProt Q6ZN32 1-361).
T7 sequence: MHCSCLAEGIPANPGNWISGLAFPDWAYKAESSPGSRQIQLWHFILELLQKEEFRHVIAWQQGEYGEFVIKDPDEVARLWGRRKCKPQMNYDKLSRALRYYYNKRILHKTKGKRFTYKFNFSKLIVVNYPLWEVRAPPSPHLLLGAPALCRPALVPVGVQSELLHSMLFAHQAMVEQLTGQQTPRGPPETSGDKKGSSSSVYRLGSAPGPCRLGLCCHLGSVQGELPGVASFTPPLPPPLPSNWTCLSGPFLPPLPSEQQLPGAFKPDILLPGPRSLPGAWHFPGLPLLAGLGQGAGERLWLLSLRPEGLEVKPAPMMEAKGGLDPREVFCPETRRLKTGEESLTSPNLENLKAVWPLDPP
The conditions noted are these: protein: recombinant; tags: N-terminal GST; dsDNA, one strand shown. The method, boiled down:
as §1

Another assay addresses T8, ETS2 (Homo sapiens, UniProt P15036 1-469).
T8 sequence: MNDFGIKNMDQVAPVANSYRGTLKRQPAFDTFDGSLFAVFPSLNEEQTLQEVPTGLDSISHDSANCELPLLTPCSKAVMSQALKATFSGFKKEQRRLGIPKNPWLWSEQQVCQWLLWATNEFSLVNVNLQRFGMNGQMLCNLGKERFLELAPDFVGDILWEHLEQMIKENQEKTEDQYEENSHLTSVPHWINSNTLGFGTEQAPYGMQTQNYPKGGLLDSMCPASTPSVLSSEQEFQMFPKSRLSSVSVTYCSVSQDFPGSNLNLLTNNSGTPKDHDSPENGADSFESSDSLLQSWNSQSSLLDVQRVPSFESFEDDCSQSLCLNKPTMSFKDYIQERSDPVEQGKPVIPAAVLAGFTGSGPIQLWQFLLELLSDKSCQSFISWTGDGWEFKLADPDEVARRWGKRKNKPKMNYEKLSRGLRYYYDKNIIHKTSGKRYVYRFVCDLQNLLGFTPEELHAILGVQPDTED
The conditions noted are these: protein: recombinant; tags: N-terminal GST; dsDNA, one strand shown. The method, boiled down:
as §1

For the next assay, the target named is T9, SPDEF (Homo sapiens, UniProt O95238 1-335).
T9 sequence: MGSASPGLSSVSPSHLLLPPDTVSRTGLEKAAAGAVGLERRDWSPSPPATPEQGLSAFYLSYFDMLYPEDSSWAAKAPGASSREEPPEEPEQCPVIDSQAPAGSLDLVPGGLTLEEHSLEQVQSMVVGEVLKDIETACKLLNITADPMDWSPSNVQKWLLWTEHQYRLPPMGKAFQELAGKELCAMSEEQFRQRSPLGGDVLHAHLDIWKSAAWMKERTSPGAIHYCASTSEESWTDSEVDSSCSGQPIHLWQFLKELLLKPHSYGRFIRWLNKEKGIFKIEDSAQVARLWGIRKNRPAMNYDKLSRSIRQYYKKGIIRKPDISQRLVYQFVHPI
Conditions: protein: recombinant; tags: N-terminal GST; dsDNA, one strand shown. The procedure, abridged: as §1

The target in another assay is T10, ETV7 (Homo sapiens, UniProt Q9Y603 1-341).
T10 sequence: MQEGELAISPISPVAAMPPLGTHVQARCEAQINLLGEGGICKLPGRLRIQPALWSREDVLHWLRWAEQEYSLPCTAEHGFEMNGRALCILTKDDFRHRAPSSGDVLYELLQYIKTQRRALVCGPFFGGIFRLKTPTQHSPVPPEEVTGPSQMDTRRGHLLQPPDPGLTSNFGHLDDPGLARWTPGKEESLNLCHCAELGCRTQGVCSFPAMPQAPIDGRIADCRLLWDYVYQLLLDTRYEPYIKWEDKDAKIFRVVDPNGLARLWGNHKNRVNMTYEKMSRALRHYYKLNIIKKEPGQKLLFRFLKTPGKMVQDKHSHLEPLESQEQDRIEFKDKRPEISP
The conditions noted are these: protein: recombinant; tags: N-terminal GST; dsDNA, one strand shown. The procedure, abridged:
as §1

The target of the next assay is T11, ELF5 (Homo sapiens, UniProt Q9UKW6-2 1-255).
T11 sequence: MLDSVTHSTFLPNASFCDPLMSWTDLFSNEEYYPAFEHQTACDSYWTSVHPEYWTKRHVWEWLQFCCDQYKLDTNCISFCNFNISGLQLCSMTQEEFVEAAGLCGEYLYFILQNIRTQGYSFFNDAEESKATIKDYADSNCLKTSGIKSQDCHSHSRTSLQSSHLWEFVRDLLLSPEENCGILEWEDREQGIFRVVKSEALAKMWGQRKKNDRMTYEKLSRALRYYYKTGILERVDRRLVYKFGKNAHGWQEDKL
Conditions: protein: recombinant; tags: N-terminal GST; dsDNA, one strand shown. The procedure, abridged: as §1

The next assay concerns the target T12, ETV3 (Homo sapiens, UniProt P41162-2 1-143).
T12 sequence: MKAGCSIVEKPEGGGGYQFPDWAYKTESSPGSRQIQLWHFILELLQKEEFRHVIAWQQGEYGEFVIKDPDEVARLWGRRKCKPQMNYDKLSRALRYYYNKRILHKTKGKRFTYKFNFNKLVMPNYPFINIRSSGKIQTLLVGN
Conditions: protein: recombinant; tags: N-terminal GST; dsDNA, one strand shown. The method, boiled down:
as §1

Another assay has as its target ETV6 (Homo sapiens, UniProt P41212 1-452). Conditions: protein: recombinant; tags: N-terminal GST; dsDNA, one strand shown. The method, boiled down: as §1

Sequence of ELF4 (Q99607 whole entry): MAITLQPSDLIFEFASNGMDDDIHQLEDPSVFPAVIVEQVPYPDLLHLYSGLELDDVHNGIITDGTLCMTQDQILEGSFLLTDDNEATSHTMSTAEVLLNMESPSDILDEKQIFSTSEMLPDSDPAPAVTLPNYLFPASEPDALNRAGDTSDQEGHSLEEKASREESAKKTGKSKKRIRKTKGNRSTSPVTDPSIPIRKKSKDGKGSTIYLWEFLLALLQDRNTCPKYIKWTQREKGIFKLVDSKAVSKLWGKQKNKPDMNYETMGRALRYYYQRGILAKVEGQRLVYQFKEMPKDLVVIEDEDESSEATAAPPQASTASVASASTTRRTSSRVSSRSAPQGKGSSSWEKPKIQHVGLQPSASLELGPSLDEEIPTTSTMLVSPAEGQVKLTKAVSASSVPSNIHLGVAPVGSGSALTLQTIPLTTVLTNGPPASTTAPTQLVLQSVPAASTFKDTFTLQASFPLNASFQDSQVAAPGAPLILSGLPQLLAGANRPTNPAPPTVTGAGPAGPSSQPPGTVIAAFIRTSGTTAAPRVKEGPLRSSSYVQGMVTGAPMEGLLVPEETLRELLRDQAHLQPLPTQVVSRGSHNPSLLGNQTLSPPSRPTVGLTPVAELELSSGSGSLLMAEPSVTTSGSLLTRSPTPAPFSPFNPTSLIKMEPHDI
Sequence of ETV1 (P50549 whole entry): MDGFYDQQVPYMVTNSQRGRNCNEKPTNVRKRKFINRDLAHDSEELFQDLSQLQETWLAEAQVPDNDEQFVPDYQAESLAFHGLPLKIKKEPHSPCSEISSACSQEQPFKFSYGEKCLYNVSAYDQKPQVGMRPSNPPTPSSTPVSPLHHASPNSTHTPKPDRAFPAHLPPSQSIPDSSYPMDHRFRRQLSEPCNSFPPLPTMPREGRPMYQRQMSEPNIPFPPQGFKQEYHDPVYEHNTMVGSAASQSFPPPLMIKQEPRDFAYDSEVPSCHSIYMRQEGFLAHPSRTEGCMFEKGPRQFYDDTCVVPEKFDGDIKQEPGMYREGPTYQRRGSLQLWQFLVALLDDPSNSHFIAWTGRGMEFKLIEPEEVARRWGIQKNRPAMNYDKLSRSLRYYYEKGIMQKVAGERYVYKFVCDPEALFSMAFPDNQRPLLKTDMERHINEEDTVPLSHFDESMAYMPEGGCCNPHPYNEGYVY
Sequence of CRX (O43186 whole entry): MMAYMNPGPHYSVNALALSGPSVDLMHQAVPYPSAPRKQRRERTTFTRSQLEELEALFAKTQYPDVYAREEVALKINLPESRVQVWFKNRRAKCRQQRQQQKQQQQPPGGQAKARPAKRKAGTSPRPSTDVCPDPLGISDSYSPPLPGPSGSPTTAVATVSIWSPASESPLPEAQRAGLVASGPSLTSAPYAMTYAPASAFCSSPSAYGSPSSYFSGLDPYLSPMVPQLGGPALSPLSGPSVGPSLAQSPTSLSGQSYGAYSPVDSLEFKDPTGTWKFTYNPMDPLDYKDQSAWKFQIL
Sequence of HSF1 (Q00613 whole entry): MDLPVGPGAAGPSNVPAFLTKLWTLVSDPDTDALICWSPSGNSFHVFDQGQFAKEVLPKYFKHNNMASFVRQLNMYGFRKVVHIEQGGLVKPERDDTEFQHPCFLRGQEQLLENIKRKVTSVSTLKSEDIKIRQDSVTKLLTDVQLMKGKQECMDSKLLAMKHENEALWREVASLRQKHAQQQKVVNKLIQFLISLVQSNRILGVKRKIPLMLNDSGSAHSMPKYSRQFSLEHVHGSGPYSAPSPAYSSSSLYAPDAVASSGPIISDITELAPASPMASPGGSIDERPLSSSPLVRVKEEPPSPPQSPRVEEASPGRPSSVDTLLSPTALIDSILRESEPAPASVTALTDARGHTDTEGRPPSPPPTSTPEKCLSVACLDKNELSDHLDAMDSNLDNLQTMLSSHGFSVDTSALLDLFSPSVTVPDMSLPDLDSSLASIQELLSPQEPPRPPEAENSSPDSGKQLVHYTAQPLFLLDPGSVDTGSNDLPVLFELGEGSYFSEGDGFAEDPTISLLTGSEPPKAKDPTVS
Sequence of ETV6 (P41212 whole entry): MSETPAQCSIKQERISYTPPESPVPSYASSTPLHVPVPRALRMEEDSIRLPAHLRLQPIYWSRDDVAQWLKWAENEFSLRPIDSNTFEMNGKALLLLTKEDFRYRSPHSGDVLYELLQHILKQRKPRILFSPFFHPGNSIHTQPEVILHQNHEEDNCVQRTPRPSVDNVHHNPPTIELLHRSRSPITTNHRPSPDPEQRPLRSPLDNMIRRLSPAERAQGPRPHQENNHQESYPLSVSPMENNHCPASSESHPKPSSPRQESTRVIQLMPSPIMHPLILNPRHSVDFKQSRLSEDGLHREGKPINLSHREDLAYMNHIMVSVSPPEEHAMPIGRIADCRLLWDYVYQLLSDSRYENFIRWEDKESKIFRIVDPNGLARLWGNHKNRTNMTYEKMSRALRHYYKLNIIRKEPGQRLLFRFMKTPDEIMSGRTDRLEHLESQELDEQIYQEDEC
Sequence of ETV5 (P41161 whole entry): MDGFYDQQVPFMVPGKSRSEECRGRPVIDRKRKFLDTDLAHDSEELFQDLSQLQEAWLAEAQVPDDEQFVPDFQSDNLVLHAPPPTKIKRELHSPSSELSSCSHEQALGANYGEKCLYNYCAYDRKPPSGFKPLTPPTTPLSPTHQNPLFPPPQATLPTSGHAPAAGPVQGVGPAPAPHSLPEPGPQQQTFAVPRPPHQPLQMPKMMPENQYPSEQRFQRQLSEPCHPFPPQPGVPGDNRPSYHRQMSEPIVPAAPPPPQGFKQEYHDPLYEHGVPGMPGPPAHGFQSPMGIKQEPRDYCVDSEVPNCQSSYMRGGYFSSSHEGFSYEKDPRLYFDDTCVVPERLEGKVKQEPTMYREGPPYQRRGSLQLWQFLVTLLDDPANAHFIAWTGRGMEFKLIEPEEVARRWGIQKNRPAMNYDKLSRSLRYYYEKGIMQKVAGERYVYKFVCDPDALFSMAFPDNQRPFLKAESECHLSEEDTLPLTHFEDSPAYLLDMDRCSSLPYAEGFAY

In the case of TTAATT, the binding signal in the assay with FEV was 1.31 fold enrichment (6-mer frequency, TF over GST control); with ETV5, 1.49 fold enrichment (6-mer frequency, TF over GST control); in the assay with HSF1 it was 2.23 fold enrichment (6-mer frequency, TF over GST control); with SPIC, 1.33 fold enrichment (6-mer frequency, TF over GST control); with ELF4, 1.33 fold enrichment (6-mer frequency, TF over GST control); in the assay with ELK4 it was 1.3 fold enrichment (6-mer frequency, TF over GST control). Also, the binding signal was 1.43 fold enrichment (6-mer frequency, TF over GST control) in the assay with ETV2; 1.27 fold enrichment (6-mer frequency, TF over GST control) with ELF3; 3.46 fold enrichment (6-mer frequency, TF over GST control) with CRX; 1.34 fold enrichment (6-mer frequency, TF over GST control) in the assay with ETV1; 1.39 fold enrichment (6-mer frequency, TF over GST control) with ERF; 1.39 fold enrichment (6-mer frequency, TF over GST control) in the assay with ETV3L. The binding signal with ETS2 was 1.5 fold enrichment (6-mer frequency, TF over GST control); with SPDEF, 1.3 fold enrichment (6-mer frequency, TF over GST control); with ETV7, 1.55 fold enrichment (6-mer frequency, TF over GST control); with ELF5, 1.43 fold enrichment (6-mer frequency, TF over GST control); in the assay with ETV3, 1.44 fold enrichment (6-mer frequency, TF over GST control); with ETV6 it was 1.4 fold enrichment (6-mer frequency, TF over GST control).
